Hits are enriched below; roughly 5% of the tested compounds scored in any of these assays.
SENP8 block-1 = human SENP8 protease inhibitors, primary screen, biochemical, fluorescence, Nedd8 protein substrate, uHTS; Sentrin-specific protease 8 (Homo sapiens), Q96LD8; recombinant SENP8; inhibition, % at 20 µM; actives 0.64% (n = 360,000); AID 602440, 2012; in the data active = inhibition mostly above about 40%, no sharp cut-off; inactive = mostly below about 27%
SENP6 block = SENP6 protease inhibitors, primary screen, biochemical, luminescence, uHTS | Sentrin-specific protease 6 (Homo sapiens), Q9GZR1 | Recombinant SENP6 catalytic domain, aminoluciferin luminescence | actives 1.8% (n = 330,000) | inhibition, % at 10 µM;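 active = inhibition above about 50% at the single tested dose, limit read from the data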;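 note: plate controls were DMSO wells with enzyme for no effect and DMSO wells lacking enzyme for full effect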
SENP8 block-2 = SENP8 protease inhibitors, primary screen, biochemical, luminescence; Sentrin-specific protease 8 (Homo sapiens), Q96LD8; purified SENP8, Z-RLRGG-aminoluciferin cleavage; actives 1.2% (n = 330,000); inhibition, % at 10 µM; in the data active = inhibition above about 50%
SENP7 block = SENP7 protease inhibitors, primary screen, biochemical, luminescence, uHTS; actives 1.5% (n = 330,000); AID 434973, 2010; recombinant SENP7, Z-RLRGG-aminoluciferin luminescence, 40 min; Sentrin-specific protease 7 (Homo sapiens), Q9BQF6; inhibition, % at 5 µM;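 active = inhibition above about 50% at the single test dose, limit read from the data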;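 note: plate controls were DMSO with enzyme for no effect and no enzyme buffer wells for full effect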
Target sequence (Q9BQF6 706-1050 limits assumed): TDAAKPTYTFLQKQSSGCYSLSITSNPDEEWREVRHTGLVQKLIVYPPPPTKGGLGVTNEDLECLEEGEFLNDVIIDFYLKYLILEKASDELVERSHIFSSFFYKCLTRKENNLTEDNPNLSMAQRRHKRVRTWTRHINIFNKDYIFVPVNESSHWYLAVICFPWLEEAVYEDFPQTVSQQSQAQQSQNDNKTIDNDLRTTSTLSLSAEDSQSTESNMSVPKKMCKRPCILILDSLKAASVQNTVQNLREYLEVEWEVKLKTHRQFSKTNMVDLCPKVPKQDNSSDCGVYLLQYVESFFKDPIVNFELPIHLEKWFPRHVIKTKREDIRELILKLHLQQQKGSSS
AHR act = AHR activators, primary screen, cell-based, luminescence, luciferase reporter, human. AHR-responsive luciferase reporter cells. activation, % at 5 µM. actives 2.5% (n = 320,000). AID 2796, 2010; in the data active = activation above about 47%;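 note: 0% = vehicle wells and 100% = reference agonist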
EBI2 block = EBI2 receptor antagonists, beta-arrestin recruitment, primary screen, cell-based, luminescence, 7a,25-OHC stimulation, uHTS. 7a,25-OHC stimulated. AID 651636, 2012. G-protein coupled receptor 183 (Homo sapiens), P32249. actives 0.81% (n = 360,000). inhibition, % at 5 µM; in the data active = inhibition above about 38%;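 note: enzyme fragment complementation signal reports receptor beta-arrestin coupling in cells; 0% = agonist plus DMSO wells and 100% = wells without agonist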
Target sequence (P32249 whole entry, looked up, the tested form may be a part): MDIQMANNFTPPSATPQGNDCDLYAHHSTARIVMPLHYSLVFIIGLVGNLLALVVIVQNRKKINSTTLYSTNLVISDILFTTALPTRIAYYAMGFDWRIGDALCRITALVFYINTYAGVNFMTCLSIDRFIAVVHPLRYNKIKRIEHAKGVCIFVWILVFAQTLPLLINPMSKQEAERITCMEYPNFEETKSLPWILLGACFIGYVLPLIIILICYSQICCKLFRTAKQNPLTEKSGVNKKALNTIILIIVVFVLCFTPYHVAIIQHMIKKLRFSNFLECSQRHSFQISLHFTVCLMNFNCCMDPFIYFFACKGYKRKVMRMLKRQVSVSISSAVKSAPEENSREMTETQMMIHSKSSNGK
SENP8 conf = SENP8 protease inhibitors, retest, confirmation, biochemical, luminescence, single concentration | Recombinant SENP8, Z-RLRGG-aminoluciferin luminescence, 60 min | inhibition, % at 12.5 µM | shares compounds with SENP7 block | AID 488912, 2010 | actives 40% (n = 6,200);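 active = mean inhibition across replicates above about 50%, limit read from the data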
SENP6 conf = SENP6 protease inhibitors, confirmation, biochemical, luminescence, single concentration | recombinant SENP6, Z-RLRGG-aminoluciferin luminescence | actives 58% (n = 6,200) | shares compounds with SENP7 block | inhibition, % at 12.5 µM | AID 488915, 2010
SENP7 conf = SENP7 protease inhibitors, retest, confirmation, biochemical, luminescence, single concentration; recombinant SENP7, Z-RLRGG-aminoluciferin luminescence, 40 min; inhibition, % at 12.5 µM; shares compounds with SENP7 block; actives 69% (n = 6,200)
Casp3 select = caspase-3 protease inhibitors, confirmation, selectivity assay for SENP inhibitor project, biochemical, single concentration. inhibition, % at 12.5 µM. purified caspase-3, Z-DEVD-aminoluciferin luminescence, 60 min. AID 488918, 2010. shares compounds with SENP7 block. actives 60% (n = 6,200);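 active = mean inhibition above about 50%, limit read from the data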;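 note: plate controls were enzyme with DMSO for no effect and wells without caspase-3 for full effect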
SENP luc ctr = interferes with luciferase luminescence in SENP counter-screen; actives 39% (n = 6,200); shares compounds with SENP7 block; Pre-incubated SENP8/Z-RLRGG-aminoluciferin, luciferase luminescence interference; inhibition, % at 12.5 µM;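 active = mean inhibition above about 50% when retested at one dose, limit read from the data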;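 note: plate controls were DMSO wells with completed reaction for no effect and substrate without enzyme for full effect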
* = called active by the depositor; x = no result shown.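 Rule for the calls, unless noted: active = mean inhibition above about 50% in the one-dose retest (limit read from the data); inactive = the rest.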

SMILES | SENP8 block-1 | SENP6 block | SENP8 block-2 | SENP7 block | AHR act | EBI2 block | SENP8 conf | SENP6 conf | SENP7 conf | Casp3 select | SENP luc ctr
COc1ccc(-c2nnc(-c3ccccc3O)o2)cc1 | -169.2 | 80.5* | 83.6* | 93.0* | 2.5 | -6.4 | 51.1* | 41.7 | 66.8* | 56.2* | 6.5
CC1CCN(S(=O)(=O)N2CCC(C(=O)NCc3ccc(F)cc3Cl)CC2)CC1 | 12.0 | x | x | x | x | -6.6 | x | x | x | x | x
COc1cc(SC)ccc1C(=O)Nc1ccc2c(c1)CCC2 | 6.5 | 69.2* | 66.5* | 72.7* | 41.0 | 31.1 | 12.9 | 74.6* | 90.5* | 54.2* | 7.3
CCc1nc2ccc(C(=O)NCCc3ccccn3)cn2c1N(C)Cc1cccs1 | -13.9 | x | x | x | x | -2.2 | x | x | x | x | x
O=C(c1cnn(-c2cccc(F)c2)c1)c1ccccc1O | 12.1 | 71.1* | 57.8* | 67.9* | 4.9 | 14.3 | 15.7 | 72.1* | 83.6* | 55.5* | 11.5
COc1cc(CN2CCC(C(=O)NC(c3ccc(-c4ccccc4)cc3)c3cnccn3)CC2)cc(OC)c1 (configuration not stated) | 4.5 | x | x | x | x | 12.7 | x | x | x | x | x
Cc1ccc2nc(C3CCCCC3)c(Cc3ccsc3)n2c1 | -372.7 | x | x | x | x | 13.4 | x | x | x | x | x
CCn1c(=O)cc(C(F)(F)F)[nH]c1=S | 23.1 | 6.1 | -3.1 | -11.5 | -2.0 | -3.5 | x | x | x | x | x
Cc1cn([C@H](C(=O)NCCCCCCCCCCC(=O)N2CCN(C(=O)OC(C)(C)C)CC2)[C@@H](C)O)nn1 | 17.9 | 4.6 | 4.5 | -2.2 | -3.1 | 2.9 | x | x | x | x | x
Cc1ccc2nc(-c3ccc(N)cc3)sc2c1 | -458.8 | 95.1* | 94.7* | 98.2* | -0.1 | 12.5 | 95.9* | 98.3* | 101.9* | 91.8* | 44.7
O=C(NNC(=O)c1ccccc1[N+](=O)[O-])c1cnccn1 | 17.8 | -6.7 | -0.3 | 82.5* | 0.6 | -3.9 | -8.9 | -5.8 | -5.2 | 6.8 | 0.7
CCOc1ccc(NC(=O)c2c(N)n(C)c(=O)[nH]c2=O)cc1 | 22.9 | 58.5* | 20.2 | 47.6 | 4.3 | -14.8 | 15.0 | 11.7 | 23.0 | 26.7 | 1.7
O=C(CC1C(=O)NCCN1Cc1cccc(C(F)(F)F)c1)NCCc1cnccn1 (configuration not stated) | -27.9 | -7.5 | 0.9 | -4.0 | 0.2 | -1.9 | x | x | x | x | x
COc1ccc(NC(=O)Nc2cccc3[nH]c([C@@H]4O[C@H](CO)[C@@H](O)[C@H](O)[C@H]4O)nc23)cc1OC1CCCC1 | 5.8 | x | x | x | x | 1.1 | x | x | x | x | x
Cc1c(C(=O)O)sc(=S)n1-c1ccc(Cl)cc1 | 17.6 | 4.4 | 6.6 | 1.2 | 0.9 | -11.2 | x | x | x | x | x
Cc1ccc(/C=C/C(=O)c2c(C)nc3ccccn23)cc1 | 7.0 | 16.2 | -18.2 | 102.6* | 3.9 | 21.4 | 32.4 | 19.3 | 32.7 | 4.8 | 21.5
O=C(Cc1ccccc1F)Nc1ccc(SC(F)F)cc1 | 18.8 | 60.7* | 25.6 | 43.3 | 11.1 | 4.1 | 5.0 | 2.0 | 53.2* | 18.5 | 28.5
COc1cccc(/C=C2\Oc3ccc(O)cc3C2=O)c1O | -175.0 | 71.1* | 55.8* | 64.4* | 5.5 | 2.8 | 71.7* | 69.1* | 90.3* | 72.4* | 16.1
CCOC(=O)c1sc(=NC(=O)c2ccc(Cl)s2)n(C)c1C | -402.3 | -23.6 | 7.8 | 53.2* | 21.4 | 5.6 | 13.1 | 12.0 | 27.6 | 22.8 | 11.5
O=C(Nc1nccs1)c1ccc2ccccc2c1 | -1.3 | 73.5* | 69.2* | 71.6* | 53.9* | -9.9 | 81.2* | 80.1* | 92.8* | 70.9* | 80.3*
Cc1cc(Nc2ccccc2F)n2nc(C)nc2n1 | 6.9 | -3.8 | 1.3 | -1.2 | 3.0 | -3.7 | x | x | x | x | x
CCOc1ccc(C(=O)Nc2cccc(C(=O)O)c2C)cc1Cl | 11.0 | 99.6* | 92.5* | 98.2* | -3.0 | -22.5 | 97.3* | 97.5* | 101.6* | 80.5* | 96.6*
Clc1ccc(C=Cc2ccccn2)cc1 | -43.6 | x | x | x | x | 29.7 | x | x | x | x | x
CCCc1cc(C(=O)NNC(=S)Nc2cccc(C)c2)cs1 | 10.3 | 78.9* | 80.0* | 94.3* | 8.5 | -4.9 | 33.1 | 26.5 | 7.7 | 3.6 | 20.6
Cc1cccc(-n2ncc3c(N4CCC(C)CC4)ncnc32)c1 | 5.3 | 61.2* | 54.3* | 37.8 | -5.8 | 13.7 | 60.3* | 59.1* | 83.3* | 46.7 | 37.1
SMILES | SENP8 block-1 | SENP6 block | SENP8 block-2 | SENP7 block | AHR act | EBI2 block | SENP8 conf | SENP6 conf | SENP7 conf | Casp3 select | SENP luc ctr
Cc1cc(/C=C2\SC(=O)N(C)C2=O)c(C)n1-c1ccc(O)cc1 | -92.6 | 60.7* | 15.7 | -0.5 | -1.4 | -0.9 | 74.4* | 71.8* | 83.5* | 30.5 | 68.9*
C[C@@H]1CN([C@H](C)CO)C(=O)c2cc(Br)cnc2O[C@H]1CN(C)C(=O)CC1CC1 | 12.2 | x | x | x | x | -1.9 | x | x | x | x | x
Cc1cc(C)c2sc(NC(=O)C3=COCCO3)nc2c1 | -27.0 | 66.8* | 44.7 | 62.4* | 30.2 | 9.6 | 44.1 | 65.1* | 88.8* | 56.5* | 44.7
O=C(Nc1ccc(Cl)cc1Cl)c1cc2ccccc2o1 | 5.8 | 26.9 | -14.7 | 58.8* | 14.9 | 3.5 | 14.3 | 10.2 | 4.1 | 3.5 | -5.0
COc1ccccc1N1CC(C(=O)Nc2ccc3c(c2)OCO3)CC1=O (configuration not stated) | 1.1 | 0.9 | 0.0 | 2.3 | 2.1 | 5.3 | x | x | x | x | x
CCOC(=O)C1C(c2ccc(C(=O)O)cc2)NC(=O)NC1(O)C(F)(F)F (configuration not stated) | 2.0 | -20.0 | -5.7 | 3.9 | -3.6 | -5.3 | x | x | x | x | x
Cc1ccc(NC(=O)CN(C)C(=O)c2cc3ccccc3o2)cc1 | 7.5 | -2.1 | 2.1 | 4.3 | 0.3 | -11.5 | x | x | x | x | x
COc1ccc2[nH]c(-c3ccccc3)cc2c1 | -307.0 | 91.9* | 86.4* | 89.6* | 8.1 | 15.1 | 12.6 | 89.3* | 99.3* | 61.2* | 27.1

Screens (PubChem)
